The campaign covered roughly 69,000 compounds. About 8,600 (12%) showed an effect of 50% or more. The sample as a whole holds a higher share of strong results than the screen did.
test system: Plasmodium berghei; test: Screen against P. berghei liver stage (PbLuc), transformed with Luciferase, at 10uM; type: functional, HepG2; details: tested at 10 uM

Structure (SMILES)	INHIBITION [%]
COc1c(C(=O)N2CCOCC2)cnc2c1c(C)nn2C	2.59
CCOCCN1CCc2cncnc2C1	53.3
Cc1cc(CN2CCC(N(C)Cc3noc(C4CC4)n3)C2)no1 (configuration not stated)	33.3
c1ccc2c(Cc3nnc([C@H]4CCN(CC5CC5)C4)o3)c[nH]c2c1	5.96
CCCS(=O)(=O)N1CCN(CCCO)CC1	11.5
CN1CC(=O)N(c2ccccc2)CC12CCN(C(=O)c1ccnnc1)C2 (configuration not stated)	-7.29
CN(C)c1ncc2c(O)nc(C3CCCNC3)cc2n1 (configuration not stated)	24.8
Cc1oc(C(C)C)cc1C(=O)N1C[C@@H]2CC[C@H]1CN(c1ncccn1)C2	-28.7
CCc1ccc2c(c1)C(CCNC(=O)c1sccc1C)C(=O)N2 (configuration not stated)	61.9
CCS(=O)(=O)NC(CCSC)C(=O)Nc1cccc(C)c1C (configuration not stated)	26.9
COc1cc(C)ccc1OCC(=O)NS(=O)(=O)c1ccc(Br)s1	-2.19
CC(C)CN1C[C@H]2N(c3ncccn3)CCC[C@@]2(C(=O)NCC2CC2)C1	56.6
CN(C)c1ccc(C(=O)N2CCN(Cc3cscn3)CC2)cn1	-0.219
COC(=O)c1ccoc1CN(C)CC(=O)NC1CCS(=O)(=O)C1 (configuration not stated)	17.9
Cc1cn([C@@H]2CC3(CCNCC3)OC[C@@]2(C)O)c(=O)[nH]c1=O	37.1
COc1ccc(F)c(CNC2CCCc3nc(N(C)C)ncc32)c1 (configuration not stated)	37.6
c1cnc(NC[C@@H]2CCC[C@@H]3CN(Cc4cc[nH]n4)C[C@@H]32)nc1	1.81
CCCn1nccc1NC(=O)CN1CCC[C@H]1CO	-72.2
Cn1ccnc1C(=O)N1CCCC(Cn2cc(CO)nn2)C1 (configuration not stated)	47.6
COc1cccc(CN(C)C(=O)CN2CCN(c3nccn3C)CC2)c1	-20.6
Cc1cccc(N2CCN(C(=O)CC3(O)CCCC3)C(C)C2)n1 (configuration not stated)	-24.2
Cc1cccc2c1N(C)C(=O)C21CC(=O)Nc2c1cnn2C(C)(C)C (configuration not stated)	-23.9
COCCC(=O)NCCn1nc(C2CCNC2)c2cccnc21 (configuration not stated)	5.11
CCc1cc(N(C)Cc2ccncn2)n2nccc2n1	10.4
CC(=O)N1CC2(CCN(Cc3ccc(Cl)cc3)CC2)Cc2ccccc21	61.5
CCn1c(C)cc(C(=O)N2CCC(NC(=O)c3cc(C)no3)CC2)c1C	-7.36

Structure (SMILES)	INHIBITION [%]
CCS(=O)(=O)N(C)CCCNC(=O)c1cc(Cl)cc2cccnc12	37.9
CNC(=O)[C@@H]1CN(C(=O)CCOC)C[C@H]1c1ccnc(N2CCCC2)n1	-4.68
Cc1n[nH]c(C)c1C(N)C(=O)NCCc1csc(C(C)C)n1 (configuration not stated)	-10.8
CC(Nc1cnn(C)c(=O)c1Cl)c1ccc(F)c(F)c1 (configuration not stated)	68.9
CC(C)NC(=O)[C@]12COC[C@H]1CN(Cc1cnn(C)c1)C2	-1.36
Cc1[nH]ccc1C(=O)N(C)C1CC(=O)N(Cc2ccccc2)C1=O (configuration not stated)	54.4
CCn1ncnc1CN1CCC(CNC(=O)c2cccc(C)n2)C1 (configuration not stated)	15.4
CN1CCCCC12Cc1ccccc1CN(C(=O)C1CCCC1)C2 (configuration not stated)	8.49
COc1ccc(NC(=O)NC(C)Cc2ccco2)cn1 (configuration not stated)	-41.2
O=C1CC[C@H]2CN(Cc3ccc(Cl)s3)CC[C@H]2N1CCc1c[nH]cn1	78.5
CCN1CCc2cc(C(=O)N(C)C)c(NCC3CC3)nc2CC1	37.2
CC1=Nc2c(c(=O)[nH]n2C2CCCCC2)C(c2ccc(C(=O)O)cc2)S1 (configuration not stated)	36.55
Cn1cccc1C(=O)N1CCC2(CCCN(CC3CC3)C2=O)C1 (configuration not stated)	9.63
COCCCNc1ncc(-c2cccc(F)c2)c(-c2nccn2C)n1	13.7
CCn1nc(CNC(=O)C2CC(=O)N(C3CCCC3)C2)c2ccccc21 (configuration not stated)	30.1
CC(C)CCC(=O)N1CCN(C(C)c2nnc(CC(C)C)o2)CC1 (configuration not stated)	13.8
CCOc1cccc(NC(=O)c2cc(C)on2)n1	44.1
CCc1nc(CNCCn2cc(C)cn2)no1	0.914
CCn1ccnc1CN1CCN(C(C)C(=O)NCC(F)(F)F)CC1 (configuration not stated)	19.7
CC(NCCCn1cccn1)c1ccc(N2CCCS2(=O)=O)cc1 (configuration not stated)	5.58
Cc1nc(CN2CCCC(Nc3ncnc4c3CCC4)C2)no1 (configuration not stated)	85.1
CCN(CC)C(=O)C1CCC2(CCNCC2)CO1 (configuration not stated)	2.79
O=C([C@@H]1CC[C@@H]2[C@@H](CCN2Cc2cccs2)O1)N1CCCCO1	-75.3
COc1ccc(CN(C)c2nc3c(cnn3C)c(=O)[nH]2)c(OC)c1	73.8
CCn1nc(C)c2nnn(CC(=O)Nc3ccc(C)cc3)c(=O)c21	29.2
Cc1ccccc1CSc1nc(N)cc(N2CCOCC(CO)C2)n1 (configuration not stated)	46.6

Reference: ChEMBL document CHEMBL4513216, “Probing the Open Global Health Chemical Diversity Library for Multistage-Active Starting Points for Next-Generation Antimalarials” (ACS Infect Dis, 2020)
